Hits are enriched below; roughly 4.1% of the tested compounds scored in any of these assays.
NALP1 yeast inh = NALP1 inhibition; S. cerevisiae NALP1/ASC/caspase-1 growth, X-gal OD620, 72 h; inhibition, % at 10 µM; 0.61% of 280,000 active; AID 2071; in the data active means inhibition mostly above about 24%, no sharp cut-off; inactive means mostly below about 32%
TIM10 inh = TIM10 yeast growth inhibition. 1.4% of 330,000 active. S. cerevisiae TIM10 strain growth, BacTiter-Glo luminescence, 24 h. inhibition, % at 10 µM;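 active means inhibition of 40% or more at the single tested concentration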;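 further: wild-type TIM10 isogenic control strain grown at permissive 25 °C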
tim10-1 inh = tim10-1 yeast growth inhibition. S. cerevisiae tim10-1 ts strain growth, BacTiter-Glo, 24 h. inhibition, % at 20 µM. 2.2% of 330,000 active. AID 463190;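 active means inhibition of at least 40%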;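 further: mutant grown at 25 °C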
NALP3 yeast inh = blocks the NALP3 inflammasome reconstituted in yeast. Yeast reconstituted NLRP3/ASC/caspase-1, beta-gal luminescence, 24 h. inhibition, % at 10 µM. 0.39% of 330,000 active;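 active means inhibition of 50% or more; inactive means inhibition below 50%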
tim23-1 inh = tim23-1 yeast growth inhibition | S. cerevisiae tim23-1 growth, BacTiter-Glo luminescence, 24 h | inhibition, % at 20 µM | 1.3% of 330,000 active | AID 463212;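 active means growth inhibition of the mutant yeast at or above 50%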;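 further: temperature-sensitive mutant grown at 25 °C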
NALP3 confirm = NALP3 inhibition confirmation in yeast; inhibition, % at 10 µM; shares compounds with NALP3 yeast inh; yeast expressing human NALP3, luminescence; AID 435006; 81% of 1,300 active; in the data active means inhibition above about 48%
Casp1 ASC ctr = counter-screen for NALP3 inhibitors: yeast caspase-1-ASC | 66% of 1,000 active | yeast expressing Caspase-1-ASC, luminescence counter screen | shares compounds with NALP3 yeast inh | inhibition, % at 10 µM
NALP3 retest = retest-confirmed inhibitor of NALP3 in yeast | inhibition, % at 10 µM | yeast expressing human NALP3, luminescence read-out | shares compounds with NALP3 yeast inh | 53% of 1,000 active
Hits are given with their value; – = inactive; · = not tested or not shown. Unless noted, no stated cut-off is given here; in the data, active means inhibition above about 50%; inactive means the rest.

SMILES	NALP1 yeast inh	TIM10 inh	tim10-1 inh	NALP3 yeast inh	tim23-1 inh	NALP3 confirm	Casp1 ASC ctr	NALP3 retest
Cc1cccc(N2CCN(C(=O)n3ccnc3)CC2)c1C	–	–	–	–	–	·	·	·
O=c1oc2ccc(Br)cc2cc1-c1nc2ccccc2o1	–	–	–	–	–	·	·	·
CC(=O)c1ccc(NC(=O)CC(C)S(=O)(=O)c2ccc3c(c2)CCN3C(C)=O)cc1 (stereo not given)	–	–	–	–	–	·	·	·
O=C(Nc1ccc(Br)cn1)c1cccc2ccccc12	·	–	–	51.5	–	–	·	·
O=C(CSC1=NCCS1)Nc1ccnc2ccccc12	–	–	–	–	–	·	·	·
COc1ccc(C(=O)NC(=S)NNC(=O)c2ccc(C)cc2)cc1	·	–	–	54.3	–	66.0	54.6	60.1
O=C(Nc1cnc2ccccc2c1)c1ccco1	–	–	–	52	–	–	–	–
COc1ccc(CCn2c(C3CCCCC3)nc3c(c(=O)c4ccccc4n3C)c2=O)cc1	·	–	–	67.2	–	64.7	55.2	61.3
COc1coc(C(O)CN)cc1=O (stereo not given)	–	–	–	–	–	·	·	·
O=C(Nc1ccc(Cl)cc1)c1ccc(S(=O)(=O)N2CCOCC2)cc1	–	–	–	–	–	·	·	·
FC(F)(F)c1cccc(-c2nc3nc(Cl)c(Cl)nc3[nH]2)c1	–	–	–	61	–	97	–	–
CN(C)c1oc(/C=C/c2ccccc2)nc1C#N	–	–	–	54	–	–	57	50
Cc1cc(C)n(-c2ccc(C(=O)NCc3ccc(F)cc3)cc2)n1	29	–	–	–	–	·	·	·
Cc1cc(C(=O)Nc2ccc3c(c2)OCCO3)ccc1[N+](=O)[O-]	41	–	–	–	–	·	·	·
O=c1c2cc(Cl)ccc2nc(-c2ccc([N+](=O)[O-])cc2)n1O	–	–	–	65	–	68	–	58
Cc1ccc(C(=O)c2coc3ccc(O)c(Cl)c23)cc1	–	–	–	–	–	·	·	·
CCOC(=O)c1sc(=S)n(-c2cc(OC)ccc2OC)c1N	–	–	–	97	–	96	71	57
COc1ccc(Cl)cc1C(=O)Nc1nc2ccccc2[nH]1	38.3	–	–	72.0	–	78.1	76.7	72.1
COc1cccc(C(=O)NNC2OC(CO)C(O)C2O)c1 (stereo not given)	–	–	–	–	–	·	·	·
Oc1c(N=Nc2ccccc2)sc2ccccc12	–	–	–	50.6	–	70.7	·	·
CCC/C(=N\NC(=O)Cc1csc(N2CCOCC2)n1)c1ccccc1	–	–	–	–	–	·	·	·
CC1(c2nnc(-c3cccc(Cl)c3)o2)CC(c2ccc(OC(F)(F)F)cc2)=NO1 (stereo not given)	–	–	–	–	–	·	·	·
CC(=O)NCCc1ccc(C(=O)CSc2nnc(C3CC3)n2C2CC2)cc1	·	–	–	–	–	·	·	·
CCSc1oc(-c2ccco2)nc1S(=O)(=O)c1ccc(C)cc1	–	–	–	52	–	50	50	–
Cc1cc(C(=O)O/N=C(\N)c2ccncc2)ccc1[N+](=O)[O-]	–	–	–	–	–	·	·	·
SMILES	NALP1 yeast inh	TIM10 inh	tim10-1 inh	NALP3 yeast inh	tim23-1 inh	NALP3 confirm	Casp1 ASC ctr	NALP3 retest
Cc1noc(C)c1C(=O)Nc1nc2ccc(F)cc2s1	·	–	–	65.2	–	49.8	62.5	54.4
O=C1C(=C(c2ccccc2)c2ccccc2)Nc2ccccc21	–	–	–	62	–	–	·	·
O=C1C=C(c2cccc(Cl)c2)C[C@@H](c2ccc(Cl)cc2)C1	·	–	–	–	–	·	·	·
Cc1ccc(-c2cc([C@H]3[C@@H]4C=CCC[C@@]4(C)C(=O)N3Cc3ccccc3)ccc2F)cc1	–	–	–	–	–	·	·	·
O=C(COc1ccc(Cl)cc1Cl)N/N=C/CCc1ccccc1	–	–	–	–	–	·	·	·
Cn1c(=O)c(C(=O)NNC(=O)c2ccccc2F)c(O)c2ccccc21	–	–	–	64	–	82	–	54
N=c1c2c(-c3ccccc3)c(-c3ccccc3)n(Cc3ccco3)c2ncn1CCCn1ccnc1	–	·	·	·	·	·	·	·
CCN(CC)S(=O)(=O)c1cccc(-c2nc3n(n2)Cc2ccccc2-3)c1	–	–	–	–	–	–	·	·
C=CCOC(=O)C(C#N)c1nc2ccccc2nc1N1CCN(c2ccccc2OCC)CC1 (stereo not given)	–	–	–	–	–	·	·	·
O=C(NCCCCc1ccccc1)c1ccccc1F	–	–	–	54.1	–	62.5	53.1	–
Cc1ccc(/C=C2\SC(=S)N(CC(=O)Nc3cccnc3)C2=O)cc1	–	–	–	–	–	·	·	·
COc1ccc(CSCCN)cc1Cl	–	–	–	67.6	–	69.5	70.6	73.2
COc1ccccc1CNC(=O)c1ccc(OC(F)F)c(OC)c1	–	–	–	–	–	·	·	·
CCOc1cc(C=O)ccc1OCCSc1ccc(Cl)cc1	–	–	–	53	–	48	58	–
O=C(Cc1ccc(Cl)cc1)N1CCc2ccccc2C1	·	–	–	53	–	–	·	·
CC(Oc1ccc(F)cc1)C(=O)Nc1cc(C(F)(F)F)ccc1-n1cncn1 (stereo not given)	·	–	–	–	–	64.2	–	–
C=C(Cl)COc1ccc2c(CC)cc(=O)oc2c1	–	–	–	51	–	–	64	56
CCOC(=O)C[C@H]1c2cc(F)ccc2S(=O)(=O)N1Cc1ccc(OC)cc1	·	–	–	–	–	·	·	·
CCc1cc(C(=O)Nc2cc(Cl)ccc2N2CCN(C)CC2)sc1C	·	–	–	67	–	79	77	73
CC(C)n1c(C(F)(F)F)nc2cc(C(=O)N3CCCCC3)ccc21	·	–	–	–	–	·	·	·
O=C(Nc1ccc(Cl)cc1)Nc1ccc(Cl)c(Cl)c1	·	–	–	72	–	72	–	–
Cc1ccc(-c2cc(-c3ccc(C)cc3O)[nH]n2)cc1	–	–	–	–	–	·	·	·
CCCOc1ccc2c3c(c(=O)oc2c1)CCCC3	–	–	–	55	–	63	78	64
O=C(COC(=O)/C=C/c1cccc(Br)c1)NC1CCCCC1	·	–	–	–	–	·	·	·
Cc1ccccc1-c1nc(CS(=O)CC(=O)NC(C)CCc2ccccc2)c(C)o1 (stereo not given)	–	–	–	–	–	·	·	·
SMILES	NALP1 yeast inh	TIM10 inh	tim10-1 inh	NALP3 yeast inh	tim23-1 inh	NALP3 confirm	Casp1 ASC ctr	NALP3 retest
COc1ccc(-c2nnc(SCc3cccc(C#N)c3)o2)cc1	–	–	–	53.5	–	–	·	·
Cc1[nH]cnc1CSCCN	–	–	–	58	–	69	54	65
CN(C)CC(C)(C)CNC(=S)Nc1cc(S(=O)(=O)N2CCOCC2)ccc1Cl	–	–	–	–	–	·	·	·
Cc1nc(SCc2ccc(OCCC(C)C)cc2)n[nH]1	–	–	–	76.3	–	83.5	93.2	89.2
COc1ccc(C(=O)NN/C(C)=C/C(=O)C(F)(F)C(F)(F)C(F)(F)F)cc1	–	–	–	57	–	45	–	–
CN(Cc1ccccc1)S(=O)(=O)c1ccc2c(c1)n(C)c(=O)c(=O)n2C	–	–	–	–	–	·	·	·
COc1ccc(CNC(=O)C2COc3ccccc3O2)c(OC)c1 (stereo not given)	–	–	–	53	–	65	–	–
